Compounds with a hit are over-represented: about 3.7% of the library has one in this group of screens.
B2AR arrestin ag: beta-arrestin recruitment by human beta2-adrenergic receptor ligands | Potency, µM (top dose mostly 46.1 µM), hits mostly activators | 44,000 tested, under 10 active | P07550 | HTLA Tango cells, beta-arrestin recruitment, luciferase luminescence, 18 h | AID 1347077
Target sequence (P07550 whole entry, looked up): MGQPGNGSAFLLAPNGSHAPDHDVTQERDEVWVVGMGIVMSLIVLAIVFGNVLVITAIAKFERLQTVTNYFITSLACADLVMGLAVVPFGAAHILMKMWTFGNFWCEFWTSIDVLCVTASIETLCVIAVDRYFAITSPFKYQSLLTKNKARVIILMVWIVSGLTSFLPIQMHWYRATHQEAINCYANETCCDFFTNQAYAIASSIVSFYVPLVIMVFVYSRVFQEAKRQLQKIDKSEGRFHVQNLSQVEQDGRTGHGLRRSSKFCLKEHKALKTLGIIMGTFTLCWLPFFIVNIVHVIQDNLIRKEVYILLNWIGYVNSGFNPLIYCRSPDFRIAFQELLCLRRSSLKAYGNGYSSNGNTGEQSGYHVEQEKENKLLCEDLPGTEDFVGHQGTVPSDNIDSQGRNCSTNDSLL
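Tango cell line, 1% FBS DMEM; cpd titration up to 46 microM; 18 hr, 37 degrees C, 5% CO2. Luciferin/ATP substrate mix added, 15 min RT, luminescence. %Activity, CRC fitting, curve-class categorization.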
PTAP-TSG101 blk: inhibitors of HIV-1 PTAP binding to human TSG101, validation | Q99816 | Fluorescence polarization, FITC-PTAP peptide/Tsg101, 20 min | Potency, µM (titrated, usually from 115 µM), hits mostly inhibitors | 44,000 tested, under 10 active
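qHTS FP binding, 20 min r.t.: 10 uM Tsg101 domain + 50 nM FITC-PTAP peptide, pH 7.5 HEPES buffer with TCEP and EDTA.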
NTMT1 inhibitor: blocks human N-terminal methyltransferase 1 activity; AID 1645870; Potency, µM (highest dose often 114 µM), actives largely listed as inhibitors; hit rate 2.5% among 59,000; NTMT1 MTase-Glo SAH luminescence, purified enzyme; further: nearly all actives have a fitted effect of over 65% in size
Target sequence (Q9BV86 whole entry, looked up): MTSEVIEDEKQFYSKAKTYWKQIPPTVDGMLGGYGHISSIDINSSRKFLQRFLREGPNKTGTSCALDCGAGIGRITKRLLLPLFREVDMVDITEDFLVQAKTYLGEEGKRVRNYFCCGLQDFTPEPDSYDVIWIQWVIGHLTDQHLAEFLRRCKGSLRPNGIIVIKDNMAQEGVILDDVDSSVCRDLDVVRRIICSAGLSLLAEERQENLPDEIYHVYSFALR
DRV1 agonist: agonists of human resolvin D1 receptor DRV1 (GPR32). AID 1346428. O75388. hit rate 2.5% among 48,000. CHO-K1 GPR32 beta-arrestin PathHunter luminescence, 90 min; zero percent set by DMSO-only wells. activation, % at 76.9 µM;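 active means activation of at least 60% and not above a set upper limit, about 1 call in 100 departs from these limits; inconclusive means activation of 40% to 60%, or above that upper limit; inactive means activation under 40%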
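Luminescent readout of beta-Gal complementation quantifies ligand-induced beta-arrestin association with GPR32 in CHO-K1 cells; 90 min compound incubation at 37 °C, detection 1 h at room temperature.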
FH mod: Identification of activators of human fumarate hydratase by quantitative high-throughput screening; FH coupled MDH/diaphorase resazurin fluorescence, 15 min; Potency, µM (series often up to 79.9 µM), most hits filed as inhibitors; Fumarate hydratase, mitochondrial (Homo sapiens), P07954; hit rate 0.22% among 54,000; AID 1347055, 2019; further: the screen sought activators but most active calls are inhibition curves; nearly all actives have a fitted effect of over 45% in size
GALK inhibitor: GALK (human) enzyme inhibition | recombinant GALK, Kinase-Glo ATP luminescence, 1 h | Potency, µM (doses to about 57.5 µM), most hits filed as inhibitors | 44,000 tested, under 10 active
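Human GALK (5 nM) was incubated with 35 uM ATP and 100 uM galactose in 20 mM HEPES pH 8.0 with MgCl2, NaCl, DTT and BSA for 1 h at room temperature. Remaining ATP was measured by Kinase-Glo Plus luminescence.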
A number is an active result; . = inactive; ? = inconclusive; / = not tested or not shown; ! = a repeat was not active; [ ] = another dose, or the depositor's remark. Unless noted, the call rests on the fitted dose curve; in most records, active means well fitted curve in the direction sought with a large enough effect; inconclusive means small, poorly fitted or top-dose-only effect, or another doubt; inactive means no such curve, though single readings can be large; an effect the other way counts as inactive or inconclusive.

SMILES | B2AR arrestin ag | PTAP-TSG101 blk | NTMT1 inhibitor | DRV1 agonist | FH mod | GALK inhibitor
O=C(Nc1cccc(Nc2cc(Nc3cccc(C(F)(F)F)c3)ncn2)c1)C1CC1 | / | / | 10µM | / | ? | /
COc1ccc(C(=O)c2sc3nc(-c4ccc(F)cc4)ccc3c2N)cc1 | . | . | . | 98 | . | .
CN(C/C=C/C#CC(C)(C)C)Cc1cccc2ccccc12 | / | / | . | 95 | . | /
CC(=O)Nc1sc2c(c1-c1cnn(C(C)=O)c1)CCNC2 | / | / | . | / | / | /
O=c1c2ccccc2nc2sc(Nc3cccc(N4CCNCC4)c3)nn12 | / | / | 50µM! | / | / | /
CC(CCC1(O)OC2CC3C4CC=C5CC(O[C@@H]6O[C@H](CO)[C@@H](O[C@@H]7O[C@H](CO)[C@@H](O)[C@H](O)[C@H]7O)[C@H](O)[C@H]6O[C@@H]6O[C@@H](C)[C@H](O)[C@@H](O)[C@H]6O)CCC5(C)C4CCC3(C)C2C1C)CO[C@@H]1O[C@H](CO)[C@@H](O)[C@H](O)[C@H]1O (some centres undefined) | / | / | .[12.6 µM] | / | . | /
CNS(=O)(=O)c1ccccc1Nc1nc(Nc2ccc(N3CCN(C)CC3)cc2OC)ncc1Cl | / | / | ? | / | . | /
CNCCC(Oc1ccccc1C)c1ccccc1 (centres undefined) | / | / | / | . | . | /
O=S(=O)(NCc1ccc(Cl)cc1)c1ccc2[nH]c3c(c2c1)CCCC3 | . | . | ? | 76.9 | ? | .
COc1nnc2ccc(N3CCC(c4ccc(OCCN5CCN(C)C(=O)[C@H]5C)cc4)CC3)nn12 | / | / | . | / | / | /
Cc1cc(NC(=O)N(C)CCc2c(C)nn(C)c2C)ccc1Br | . | . | . | 65 | . | .
Cc1ccc(NS(=O)(=O)c2ccc3[nH]c4c(c3c2)CCCCCC4)cc1Cl | . | . | . | . | ? | .
CCC(C=C[C@@H]1OC(=O)C=C[C@H]1C)=C[C@H](C)CC=CC(C)=C[C@@H](C)C(=O)[C@@H](C)[C@H](O)[C@@H](C)CC(C)=CC(=O)O | / | / | 1.01µM | / | .[2.79 µM] | /
c1nc(NCC2CCCO2)c2ccc(-c3ccc4c(c3)OCO4)cc2n1 (centres undefined) | / | / | . | / | / | /
O=C(Nc1cccnn1)N1CCC(=Cc2cccc(Oc3ccc(C(F)(F)F)cn3)c2)CC1 | / | / | . | / | . | /
CCOc1cc2c(c(F)c1OCC)C(=N)N(CC(=O)c1cc(N3CCOCC3)c(OC)c(C(C)(C)C)c1)C2 | / | / | 32µM! | / | . | /
COc1ccc(-c2n[nH]c3c2C(c2ccc(Cl)cc2Cl)NC3=O)cc1 (centres undefined) | . | . | . | 87.0 | . | .
Cc1cncn1CCc1nc2c3ccccc3nc(SCC(=O)Nc3ccc(F)cc3)n2n1 | . | . | . | . | . | .
CC(=O)Nc1sc2c(c1-c1ccc(N3CCN(C(C)=O)CC3)nc1)CCNC2 | / | / | . | / | / | /
Nc1ncnc2c1ncn2[C@@H]1O[C@H](CN[S+](=O)([O-])NC(=O)c2cccc(-c3noc(-c4ccccc4F)n3)c2)[C@@H](O)[C@H]1O | / | / | 0.89µM | / | / | /
CCc1ccc(N(C)S(=O)(=O)c2ccc3[nH]cc(C(=O)NCC4CCCO4)c(=O)c3c2)cc1 (centres undefined) | . | . | . | 110 | ? | .
CCCCCCCC(=O)[O-].CCCCCCCC(=O)[O-].[Zn+2] | / | / | 20µM | . | . | /
O=C1c2[nH]nc(-c3ccc(Br)cc3)c2C(c2cccc(O)c2)N1c1ccc(Cl)cc1 (centres undefined) | . | . | . | 96 | ? | .
CCN(CC)C(=O)c1ccc2c(c1)N(Cc1ccc(C(F)(F)F)cc1)C(=O)c1ccccc1S2 | . | . | . | 87 | . | .
O=C(Cn1nc(-c2ccc(F)cc2)ccc1=O)NCCc1ccccc1 | / | / | 79.4µM | / | / | /
SMILES | B2AR arrestin ag | PTAP-TSG101 blk | NTMT1 inhibitor | DRV1 agonist | FH mod | GALK inhibitor
N[C@@H](CCC(=O)N[C@H](CSN=O)C(=O)NCC(=O)O)C(=O)O | / | / | / | . | . | /
CCCCN=C(N)N=C(N)N | / | / | / | . | . | /
CCOc1ccccc1NC(=O)CSc1nc2ccccc2c2nc(CCn3cncc3C)nn12 | . | . | ? | 97 | . | .
Cc1ccc(NS(=O)(=O)c2ccc3[nH]c4c(c3c2)CCCC4)cc1N(C)C | . | . | . | 92 | ? | .
COc1ccccc1N1CCN(CC(O)COc2cccc3ccccc23)CC1 (centres undefined) | / | / | ? | 96.7! | . | /
C=CC(=O)Nc1cccc(Nc2nc(Nc3ccc(N4CCN(C(C)=O)CC4)cc3OC)ncc2C(F)(F)F)c1 | / | / | ? | / | . | /
C[C@@H](O)[C@@H]1NC(=O)[C@H](CCCCN)NC(=O)[C@@H](Cc2c[nH]c3ccccc23)NC(=O)[C@H](Cc2ccccc2)NC(=O)[C@@H](NC(=O)[C@H](N)Cc2ccccc2)CSSC[C@@H](C(=O)N[C@H](CO)[C@@H](C)O)NC1=O | / | / | . | / | / | /
CCCCN(C)CC(O)Cn1cc(/C=C/C(=O)c2ccc(C)cc2)c2ccccc21 (centres undefined) | . | . | ? | 65 | . | .
N#Cc1cnc(NS(=O)(=O)c2ccc(NC(=O)Cc3ccc(Cl)c(Cl)c3)cc2)s1 | / | / | 79µM | / | / | /
CC(C)(C)NC(=O)c1cncn1C1CCN(c2ccc(-c3nnc(C(F)(F)F)o3)cn2)CC1 | / | / | . | / | / | /
CCC(=O)NC(c1cccs1)c1cc([N+](=O)[O-])c2cccnc2c1OC (centres undefined) | / | / | 50.1µM! | / | / | /
N#Cc1cccc(Nc2ncc(-c3cccc4ccccc34)o2)c1 | / | / | . | / | / | /
COc1cccc(NC(=O)Cn2c(=O)n(Cc3ccco3)c(=O)c3cc(OC)c(OC)cc32)c1 | . | . | . | 74 | . | .
N#Cc1ccc(NC(=O)Nc2nnc(-c3ccncc3)s2)cc1 | / | / | . | / | / | /
CN1CCN(c2cccc(Nc3nn4c(=O)c5ccc(N(C)C)cc5nc4s3)c2)CC1 | / | / | 50µM | / | / | /
CCn1c(=O)c(-c2ccc(Cl)cc2Cl)cc2cnc(Nc3ccc(N4CCNCC4)c(F)c3)nc21 | / | / | 50.1µM! | / | . | /
CC[C@@H](C)[C@H](NC(=O)C(C)(C)NC(=O)[C@H](CCC(N)=O)NC(=O)C(C)(CC)NC(=O)[C@H](Cc1c[nH]c2ccccc12)NC(C)=O)C(=O)N[C@H](C(=O)NC(C)(C)C(=O)N[C@@H](CC(C)C)C(=O)NC(C)(C)C(=O)N1CCC[C@H]1C(=O)N[C@@H](CCC(N)=O)C(=O)NC(C)(C)C(=O)N1CC(O)C[C@H]1C(=O)NC(C)(CC)C(=O)C1CC[C@@H](C(=O)N[C@@H](Cc2ccccc2)C(=O)NCC(=O)O)N1)C(C)O (some centres undefined) | / | / | .[6.45 µM] | / | .[13.5 µM] | /
CN(C)c1cccc(C(=O)Nc2ccc(-c3nc4ccccc4s3)cc2)c1 | . | . | . | . | . | .
CC(C)Oc1ccc(-c2cnc3c(-c4ccnc5ccccc45)cnn3c2)cc1 | / | / | . | / | . | /
Cc1ccc(CNS(=O)(=O)c2ccc3c(c2)CCN3S(C)(=O)=O)cc1 | . | . | 50.1µM | . | . | .
CCCc1cc(=O)[nH]c(Nc2cccc(Cl)c2Cl)n1 | . | . | / | 87 | / | .
Cn1c(=O)c2c(nc(NCCc3ccccc3)n2Cc2ccc(Cl)cc2)n(C)c1=O | . | . | . | 72.7 | . | .
CCN(c1ccc(C)cc1)S(=O)(=O)c1nnc(NC(=O)c2cccs2)s1 | . | . | . | 85 | . | .
Cn1c(=O)c2c(nc(NCc3ccccc3)n2Cc2ccccc2)n(C)c1=O | . | . | . | . | . | .
COc1ccc(S(=O)(=O)N(CC(=O)Nc2cc(C)ccc2OC)Cc2ccccc2)cc1 | . | . | 2.5µM | . | ? | .
CCCCCCCCCCCCCCCCC(C(=O)O)C(O)(CC(=O)O)C(=O)O (centres undefined) | / | / | 3.5µM | . | ? | /

Screens as filed in PubChem BioAssay.
